Source: PubChem BioAssay (Tox21)
Calls of active or inactive are those of the source. Calls come from the whole dose curve; as a rule, active = well fitted activation curve with a large enough effect in the repeat runs; inconclusive = weak or mixed curves; inactive = flat fitted curve, though single readings scatter.

experiment: A CellTox Green Cytotoxicity Assay to monitor cytotoxicity in HEK293 cells - 0 hour (AID 1224869); conditions: CellTox Green fluorescence; series mostly up to 76.8 µM; cytotoxicity: at the top concentration; note: nearly all actives have a fitted effect of over 50% in size
Description: National Center for Advancing Translational Sciences [NCATS]
NIH Chemical Genomics Center [NCGC]
U.S. Environmental Protection Agency [EPA]
National Institutes of Environmental Health Sciences [NIEHS]
National Toxicology Program [NTP]
Cell-based models are critical for drug discovery. Determining the natural cytotoxic effects resulting from test compounds is an essential research activity. A CellTox Green Cytotoxicity Assay to monitor cytotoxicity in real time of continues cell culture during 40 hours of the compound treatment was used to screen Tox21 10K library compounds in Hek293 cells. CellTox Green Cytotoxicity Assay is a nonlytic, homogeneous, biofluorescent method to measure cytotoxicity in cell culture after experimental manipulation. The assay system uses a proprietary asymmetric cyanine dye that is excluded from viable cells but preferentially stains the dead cell's DNA. […] Viable cells produce no appreciable increases in fluorescence. Therefore, the fluorescence signal produced by the binding interaction with dead cell DNA is proportional to cytotoxicity.
The mixture of Hek293 cell suspension and reagents were dispensed at 600cells/6 ul/well in 1536-well tissue culture treated black solid bottom plates using a Multidrop dispenser. After the assay plates were incubated at a 37 C/5% CO2 incubator for 5 hours, 23 nL of compounds dissolved in DMSO, positive and negative controls was transferred to the assay plate by a pintool work station. The plates were incubated at 37 C for 40 hours. The fluorescence intensity were measured at 0h, 8h, 16h, 24h, 32h and 40h time points using ViewLux plate reader during compound treatment.
% is set by controls: 0 for no effect and ±100 for the full control effect; potency is the fitted concentration of half-maximal effect.

Structure (SMILES)	cytotoxicity	Potency
CC(C)C[C@H](NC(=O)OCC1c2ccccc2-c2ccccc21)C(=O)O	-8.55% (inactive)	–
Cc1ccc(C)c(N)c1	-4.93% (inactive)	–
CC(CNC1CCCCC1)OC(=O)c1ccccc1 (stereo not given)	-11.7% [at 35.3 µM] (inactive)	–
CCCOCCC	-4.79% (inactive)	–
CCCCCCCCCCCCCCCCOP(=O)([O-])OCC[N+](C)(C)C	-1.9% [at 35.3 µM] (inactive)	–
Cc1ccc(C(C)C)cc1O	-11.2% (inactive)	–
CCN(CCCc1ccccc1)CCCc1ccccc1	2.92% [at 35.3 µM] (inactive)	–
CCCS(=O)c1ccc2nc(NC(=O)OC)[nH]c2c1 (stereo not given)	-9.68% [at 35.3 µM] (inactive)	–
CC1=C(O)C(=O)OC1C (stereo not given)	0.487% (inactive)	–
CCOC(=O)CS	-1.46% (inactive)	–
Cc1nc(N)nc(N)c1-c1ccc(Cl)c(Cl)c1	9.53% [at 35.3 µM] (inactive)	–
O=C(O[C@@H](C(=O)O)[C@@H](OC(=O)c1ccccc1)C(=O)O)c1ccccc1	6.28% (inactive)	–
CCCCCCCCCC#N	0.449% (inactive)	–
CCOc1ccc(OCC)c(Cl)c1	-3.95% (inactive)	–
COC(=O)c1ccc(OC)cc1	1.58% (inactive)	–
FC(F)(F)c1ccccc1	-6.57% (inactive)	–
CCCOc1ccc2c(c1)CC[C@@H]1[C@@H]2CC[C@]2(C)C(OC)CC[C@@H]12 (stereo not given in full)	-0.351% [at 35.3 µM] (inactive)	–
O=C(O)C(=O)Cc1c[nH]c2ccccc12	-0.687% (inactive)	–
CCCCCOc1ccc(C2SC(=O)NC2=O)cc1OCC (stereo not given)	-3.86% [at 35.3 µM] (inactive)	–
CC(C)CC(=O)OCc1ccccc1	1.98% (inactive)	–

Structure (SMILES)	cytotoxicity	Potency
CC1=C2[C@H](/C=C(\C)C(=O)O)CC[C@@H](C)[C@H]2CC1	5.67% (inactive)	–
CC(C)(C)c1cccc(O)c1	-7.98% (inactive)	–
C=CCCC=C	8.49% (inactive)	–
Cc1c(C(=O)NCCO)[n+](=O)c2ccccc2n1[O-]	0.905% [at 35.3 µM] (inactive)	–
CC(C)CCCCCCc1ccc(OCCOCCO)cc1	-0.452% (inactive)	–
CN(C)Cc1ccccc1	3.5% (inactive)	–
NC(Cc1ccc(F)cc1)C(=O)O (stereo not given)	7.03% [at 6.97 µM] (inactive)	–
Cc1cc2nc(N)sc2cc1C	1.98% (inactive)	–
CCCCCCn1c(=O)c2c(ncn2C)n(C)c1=O	1.84% [at 35.3 µM] (inactive)	–
CCC1(C)NC(=O)NC1=O (stereo not given)	-3.19% (inactive)	–
CN1CCN(C2=Nc3ccccc3Oc3ccc(Cl)cc32)CC1	0.174% [at 35.3 µM] (inactive)	–
CC1CN(c2ccccc2)NC1=O (stereo not given)	-1.19% (inactive)	–
Cc1ccc(C=O)s1	–	24.5 µM (active)
CCCc1c2oc(C(=O)O)cc(=O)c2cc2c(=O)cc(C(=O)O)n(CC)c12	15.6% [at 35.3 µM] (inactive)	–
NNS(=O)(=O)c1ccc(Oc2ccc(S(=O)(=O)NN)cc2)cc1	2.49% (inactive)	–
Cc1ncc(CO)c(CN)c1O	-0.878% [at 35.3 µM] (inactive)	–
CS(=O)(=O)c1ccc([C@@H](O)[C@@H](CF)NC(=O)C(Cl)Cl)cc1	-0.489% [at 35.3 µM] (inactive)	–
c1ccc(CN(CC2=NCCN2)c2ccccc2)cc1	-6.81% [at 35.3 µM] (inactive)	–
CCCCCCCOC(=O)CCC	17.4% (inactive)	–
C[C@@H](N)C(=O)O	-2.53% [at 35.3 µM] (inactive)	–
